Data published in PubChem BioAssay (NCATS).
Unmarked numbers belong to inactive results. Results filed as inconclusive are left out. Where a call stands in place of a potency, no number is given. Calls of active or inactive are those of the source. Unless noted, calls come from the whole dose curve; as a rule, active = well fitted curve in the direction sought with a large enough effect; inconclusive = small, poorly fitted or top-dose-only effect, or another doubt; inactive = no such curve, though single readings can be large; an effect the other way counts as inactive or inconclusive.

Legend:
[1] = qHTS Assay for Identification of Small Molecule Antagonists for NFkB Signaling Pathway (AID 895; active = well fitted inhibition curve with a large enough effect in the signal ratio, with a control signal flat, not every such curve was filed as active; the % refers to the signal ratio; note: potency is the fitted concentration of half-maximal effect); conditions: NFkB beta-lactamase reporter cells, FRET ratio 460/530, stimulated with 10 pM TNF alpha; series mostly up to 38.3 µM
Summary of the method: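 ME-180 NFkB-bla cells (beta-lactamase under NFkB response element), plated overnight, treated with compound then 10 pM TNF alpha (about EC50) for 5 hrs at 37 C. LiveBLAzer FRET read at 460/530 nm emission, 405 nm excitation.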

[2] = qHTS Assay for Identification of Small Molecule Agonists for Thrombopoietin (TPO) Signaling Pathway (AID 917); conditions: TPO signaling pathway reporter cells, agonist qHTS, stimulated with TPO at its EC50; series mostly up to 38.5 µM
Summary of the method: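 First, Ba/F3 cells with human TPO receptor were held overnight without IL-3. Next, compounds and TPO (26 pM final) were added. After 24 hrs at 37 C, luciferase detection reagent was added and luminescence measured following 10 min at room temperature.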

[3] = molecular target: Muscarinic acetylcholine receptor M1 (Rattus norvegicus) (UniProt P08482); experiment: qHTS Assay for Antagonists of Acetylcholine Muscarinic M1 Receptor: Measurement of IP-One Response (AID 944); conditions: CHO-M1 cells, IP-One HTRF, antagonist mode; series mostly up to 46.1 µM; note: nearly all actives have a fitted effect of over 75% in size
Chain of Muscarinic acetylcholine receptor M1 (Rattus norvegicus) (P08482 whole entry, looked up): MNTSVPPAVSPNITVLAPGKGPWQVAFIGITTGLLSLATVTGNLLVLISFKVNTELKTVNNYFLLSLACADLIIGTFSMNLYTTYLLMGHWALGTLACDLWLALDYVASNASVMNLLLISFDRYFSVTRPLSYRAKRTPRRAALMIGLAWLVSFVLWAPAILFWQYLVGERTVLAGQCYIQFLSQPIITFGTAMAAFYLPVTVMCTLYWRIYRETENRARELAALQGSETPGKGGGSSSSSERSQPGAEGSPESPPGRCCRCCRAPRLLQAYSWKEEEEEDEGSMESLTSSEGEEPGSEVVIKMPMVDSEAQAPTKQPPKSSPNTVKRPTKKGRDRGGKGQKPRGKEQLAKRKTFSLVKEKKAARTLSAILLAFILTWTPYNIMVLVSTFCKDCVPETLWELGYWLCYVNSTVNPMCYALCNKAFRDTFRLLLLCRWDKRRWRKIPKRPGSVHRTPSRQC
Summary of the method: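 Read-out: HTRF competition between d2-IP1 and Eu-cryptate anti-IP1 antibody, emission 620 and 665 nm. Stimulus was carbachol, EC80 (200 nM), for 30 min in M1-CHO cells (rat receptor), after 10 min compound pre-treatment.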

[4] = molecular target: Pyruvate kinase (Leishmania mexicana) (UniProt Q27686); experiment: qHTS Validation Assay for Inhibitors of Leishmania Mexicana Pyruvate Kinase (AID 945); note: potency is the fitted concentration of half-maximal effect; conditions: purified L. mexicana pyruvate kinase, enzyme activity, E451W mutant enzyme; series mostly up to 57.5 µM
Chain of Pyruvate kinase (Leishmania mexicana) (Q27686 2-499 E452W): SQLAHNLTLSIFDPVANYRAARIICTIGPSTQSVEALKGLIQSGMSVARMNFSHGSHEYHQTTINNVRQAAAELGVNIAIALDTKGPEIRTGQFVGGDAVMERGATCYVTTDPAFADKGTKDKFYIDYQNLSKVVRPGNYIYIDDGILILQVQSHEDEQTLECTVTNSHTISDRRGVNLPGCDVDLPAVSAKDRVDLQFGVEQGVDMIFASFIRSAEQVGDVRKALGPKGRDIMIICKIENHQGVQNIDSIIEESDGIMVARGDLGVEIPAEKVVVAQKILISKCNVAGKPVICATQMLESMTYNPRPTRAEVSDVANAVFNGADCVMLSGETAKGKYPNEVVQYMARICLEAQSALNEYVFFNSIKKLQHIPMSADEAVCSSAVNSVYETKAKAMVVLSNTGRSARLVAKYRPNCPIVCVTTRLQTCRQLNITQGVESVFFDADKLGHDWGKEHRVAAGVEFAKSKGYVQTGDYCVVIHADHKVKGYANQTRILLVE
Summary of the method: (§1)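 Read-out: luminescence from PKLight stop/detection reagent, data normalized to DMSO. Reaction: 0.2 nM E451W LmPYK, 0.5 mM PEP, 0.1 mM ADP, pH 7.2, 1 h room temperature.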

[5] = molecular target: Pyruvate kinase PKM (Homo sapiens) (UniProt P14618); experiment: qHTS Assay for Activators of Human Muscle Pyruvate Kinase (AID 954; active = well fitted curve in the direction sought with a large enough effect, not every such curve was filed as active); conditions: purified human muscle pyruvate kinase, luciferase-coupled luminescence, 1 h; series mostly up to 57.5 µM
Chain of Pyruvate kinase PKM (Homo sapiens) (P14618 whole entry, looked up): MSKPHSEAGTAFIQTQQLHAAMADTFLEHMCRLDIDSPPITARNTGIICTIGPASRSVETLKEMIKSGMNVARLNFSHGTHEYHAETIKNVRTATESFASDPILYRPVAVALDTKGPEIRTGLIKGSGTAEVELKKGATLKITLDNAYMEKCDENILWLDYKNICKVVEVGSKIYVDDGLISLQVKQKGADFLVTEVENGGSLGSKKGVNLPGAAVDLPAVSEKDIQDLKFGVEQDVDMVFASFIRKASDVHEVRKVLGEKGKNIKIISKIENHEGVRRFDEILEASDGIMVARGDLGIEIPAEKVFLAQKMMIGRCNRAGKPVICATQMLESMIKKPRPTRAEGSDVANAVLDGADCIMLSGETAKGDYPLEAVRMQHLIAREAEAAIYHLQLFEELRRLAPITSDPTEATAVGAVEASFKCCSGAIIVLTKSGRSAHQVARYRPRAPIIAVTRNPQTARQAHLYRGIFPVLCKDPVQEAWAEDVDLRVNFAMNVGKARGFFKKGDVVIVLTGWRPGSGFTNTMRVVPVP
Summary of the method: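 Screening used highly purified human pyruvate kinase M2 under submaximal activity, with PEP at its Km and ADP below Km. After an hour at room temperature, ATP was read by luciferase luminescence.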

[6] = molecular target: Pyruvate kinase PKM (Homo sapiens) (UniProt P14618); experiment: qHTS Assay for Inhibitors of Human Muscle Pyruvate Kinase (AID 958); conditions: purified human PKM enzyme activity; series mostly up to 57.5 µM
Summary of the method: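 PKM2, human, >95% pure, 0.1 nM; PEP 0.5 mM (Km), ADP 0.1 mM; 50 mM imidazole pH 7.2, 50 mM KCl, 0.01% Tween 20, 0.05% BSA; 1 h RT; luciferase luminescence readout.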

[7] = molecular target: Pyruvate kinase (Leishmania mexicana) (UniProt Q27686); experiment: qHTS Validation Assay for Activators of Leishmania Mexicana Pyruvate Kinase (AID 959); conditions: purified L. mexicana pyruvate kinase, enzyme activity; series mostly up to 57.5 µM
Summary of the method: as §1

[8] = molecular target: Cytochrome P450 2C19 (Homo sapiens) (UniProt P33261); experiment: qHTS Assay for Inhibitors and Substrates of Cytochrome P450 2C19 (AID 899); conditions: recombinant CYP2C19, luciferin-H EGE luminescence; series mostly up to 57.1 µM; note: nearly all actives have a fitted effect of over 60% in size
Chain of Cytochrome P450 2C19 (Homo sapiens) (P33261 whole entry, looked up): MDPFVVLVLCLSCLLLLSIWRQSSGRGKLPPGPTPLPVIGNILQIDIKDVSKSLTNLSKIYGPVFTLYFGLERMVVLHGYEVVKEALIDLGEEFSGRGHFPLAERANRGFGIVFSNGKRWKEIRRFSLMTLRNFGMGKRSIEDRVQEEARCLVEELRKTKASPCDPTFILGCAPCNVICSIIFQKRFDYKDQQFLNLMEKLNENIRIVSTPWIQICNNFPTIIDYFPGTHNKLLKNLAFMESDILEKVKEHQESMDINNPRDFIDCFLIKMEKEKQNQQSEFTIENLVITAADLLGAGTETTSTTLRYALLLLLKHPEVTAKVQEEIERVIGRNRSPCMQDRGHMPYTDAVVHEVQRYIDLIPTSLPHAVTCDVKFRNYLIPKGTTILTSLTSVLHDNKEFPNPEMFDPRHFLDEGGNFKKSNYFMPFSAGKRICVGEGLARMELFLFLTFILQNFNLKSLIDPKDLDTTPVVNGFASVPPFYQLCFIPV
Summary of the method: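 Luminescent read-out of luciferin formed from Luciferin-H EGE (10uM, equal to KM). Enzyme 5nM in 50mM KPO4; compound added, 10 min at 37C, then NADPH regenerating system for 60 min at 37C. Full inhibition defined by 57uM ketoconazole.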

[9] = molecular target: Muscarinic acetylcholine receptor M1 (Rattus norvegicus) (UniProt P08482); experiment: qHTS Assay for Antagonists of Acetylcholine Muscarinic M1 Receptor: Kinetic Measurement of Intracellular Calcium Response (AID 943); conditions: M1-expressing cells, kinetic intracellular calcium fluorescence; series mostly up to 35.3 µM; note: nearly all actives have a fitted effect of over 75% in size; note: potency is the fitted concentration of half-maximal effect
Summary of the method: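 Read-out: peak over basal Fluo-4 fluorescence, kinetic at 1 Hz for 4 min after EC80 carbachol (100 nM final). Rat M1-CHO cells, dye loaded 1 h at 37C, compound added 10 min before agonist.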

[10] = qHTS Assay for Identification of Small Molecule Agonists for Hypoxia Response Element Signaling Pathway (AID 914; active = well fitted activation curve with a large enough effect in the signal ratio, with a control signal flat, not every such curve was filed as active; the % refers to the signal ratio; note: potency is the fitted concentration of half-maximal effect); conditions: ME-180 (cervical carcinoma) HRE-bla reporter, beta-lactamase ratio, CoCl2, 17 h; activation: stronger effect = higher value
Summary of the method: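 qHTS titration; ME-180 HRE-bla cells; EC50 CoCl2 co-treatment, 17 h at 37 degrees Celsius; CCF4 dye, ex 405nm, em 460nm and 530nm; %Activity from ratio; AC50.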

[11] = qHTS Assay for Identification of Small Molecule Antagonists for Thrombopoietin (TPO) Signaling Pathway (AID 918); conditions: TPO-dependent cell signaling reporter, antagonist mode; note: potency is the fitted concentration of half-maximal effect; nearly all actives have a fitted effect of over 60% in size
Summary of the method: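 Luminescence read-out: GPIIb-promoter luciferase in Ba/F3 cells carrying human TPO receptor. Compounds added with 26 pM TPO (EC50), 24 hrs, 37 C, 5% CO2; cells deprived of IL-3 overnight beforehand. Inhibition of signal scored.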

[12] = Confirmation and Secondary Assay for Modulators of Hemoglobin Beta Chain Splicing at IVS2 654 locus (AID 910); conditions: HeLa EGFP-654 splicing reporter, GFP fluorescence, 48 h; series mostly up to 46.1 µM;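 note: HeLa cells stably carrying EGFP split by mutant beta-globin IVS2-654 intron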;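 note: potency is the fitted concentration of half-maximal effect; potency of activators that raise GFP signal by restoring correct splicing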
Summary of the method: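 HeLa cells stably expressing EGFP interrupted by β-globin IVS2-654 intron, seeded overnight in Opti-MEM/2% FCS, then treated 2 days at 37 °C. Restored splicing read as total peak GFP intensity per well by laser scanning cytometry (488 nm excitation, 500–520 nm emission); 500 nM antisense PNA as control.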

[13] = Confirmation and Secondary Assay for Modulators of Hemoglobin Beta Chain Splicing at IVS2 705 locus (AID 930); conditions: HeLa EGFP-705 splicing reporter, GFP fluorescence, 48 h; series mostly up to 46.1 µM;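 note: HeLa cells stably expressing the EGFP-705 splicing reporter; GFP fluorescence per well restored by corrected splicing of the IVS2-705 intron in EGFP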
Summary of the method: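 Secondary splice-site specificity test uses HeLa expressing CMV-driven EGFP interrupted by IVS2-705; cells were treated 2 days at 37C with 500 nM antisense PNA as positive control.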

N=C(N)c1ccccc1
Potency [1]: inactive
Potency [2]: inactive
Potency [3]: inactive
Potency [4]: inactive
outcome [5]: inactive

C#CCn1c(=O)c2c(ncn2C)n(C)c1=O
Potency [1]: inactive
Potency [2]: inactive
Potency [3]: inactive
Potency [4]: inactive
outcome [5]: inactive

Nc1ccc(-c2ccc3ccccc3n2)cc1
Potency [1]: inactive
Potency [3]: inactive
Potency [4]: 12.6 µM (active)
Potency [6]: 12.6 µM (active)
Potency [7]: inactive

CCC(=O)N1CCN(C(=O)c2ccccc2)CC1
Potency [1]: inactive
Potency [2]: inactive
Potency [4]: inactive
outcome [5]: inactive

N#CC(C#N)=C(N)/C(C#N)=C/c1ccc(O)cc1
Potency [1]: inactive
Potency [2]: inactive
Potency [3]: inactive
Potency [4]: inactive
outcome [5]: inactive

COc1ccc(CCN(C)CCc2ccc(OC)c(OC)c2)cc1OC
Potency [1]: inactive
Potency [2]: inactive
Potency [4]: inactive
outcome [5]: inactive

O=C(O)C1CCNCC1
Potency [1]: inactive
Potency [2]: inactive
Potency [3]: inactive
Potency [4]: inactive

CNCCNS(=O)(=O)c1cccc2cnccc12
Potency [1]: 10 µM (active)
Potency [2]: inactive
Potency [3]: inactive
Potency [4]: inactive
outcome [5]: inactive

C[C@](Cc1ccc(O)c(O)c1)(NN)C(=O)O
Potency [8]: inactive

COc1ccccc1N1CCN(CCCNc2c(C)c(=O)n(C)c(=O)n2C)CC1
Potency [1]: inactive
Potency [2]: inactive
Potency [4]: inactive
outcome [5]: inactive

CN(C)S(=O)(=O)c1ccc2c(c1)/C(=C/c1cc3c([nH]1)CCCC3)C(=O)N2
Potency [1]: 1.58 µM (active)
Potency [2]: inactive
Potency [9]: inactive
Potency [4]: inactive
outcome [5]: inactive

COc1cc(N)c(Cl)cc1C(=O)OCCN1CCCCC1
Potency [1]: inactive
Potency [2]: inactive
Potency [4]: inactive
outcome [5]: inactive

CCN(c1nc(N)c(C(=O)N=C(N)N)nc1Cl)C(C)C
Potency [1]: inactive
Potency [3]: inactive
Potency [4]: inactive
outcome [5]: inactive

C=CC[C@H](N)C(=O)O
Potency [1]: inactive
Potency [9]: inactive
Potency [3]: inactive
Potency [4]: inactive
outcome [5]: inactive

Cn1c(=O)c2[nH]c(C3CCCC3)nc2n(C)c1=O
activation [10]: -4.29%

Cn1cc(C(=O)OCC2CCN(CCNS(C)(=O)=O)CC2)c2ccccc21
activation [10]: 26.2%

O=C(N[C@@H](Cc1ccccc1)C(=O)CCl)OCc1ccccc1
Potency [11]: 2.51 µM (active)

CNC(=O)c1cc2c(cn1)[nH]c1ccccc12
Potency [7]: inactive

O=C1Cc2c([nH]c3ccc(Br)cc23)-c2ccccc2N1
Potency [7]: inactive

CCCCCCC/C=C\CCCCCCCCC(=O)O
activation [10]: -14%
Potency [2]: inactive
Potency [9]: inactive
Potency [3]: inactive
Potency [4]: inactive
outcome [5]: inactive

c1ccc(C2CN3CCSC3=N2)cc1 (centres undefined)
Potency [12]: inactive
outcome [13]: inactive

COc1ccc2c(c1)c(CC(=O)O)c(C)n2Cc1ccc(Cl)cc1
Potency [2]: inactive
Potency [3]: inactive
Potency [4]: inactive

OC[C@H]1O[C@@H](n2cnc3cncnc32)[C@H](O)[C@@H]1O
Potency [12]: 1.26 µM (active)
outcome [13]: inactive

COc1cc(CNC(=O)CCCCCCC(C)C)ccc1O
Potency [2]: inactive
Potency [9]: inactive
Potency [3]: inactive
Potency [4]: inactive
outcome [5]: inactive

C=C(C)C1CC=C(C(=O)O)CC1 (centres undefined)
Potency [12]: inactive
outcome [13]: inactive

COc1ccccc1N1CCN(CCN(C(=O)c2ccc(F)cc2)c2ccccn2)CC1
Potency [2]: inactive
Potency [3]: inactive
Potency [4]: inactive

CCCOC(=O)c1c(-c2ccccc2)nc(CC)c(C(=O)SCC)c1CCC
Potency [2]: inactive
Potency [3]: inactive
Potency [4]: inactive

CCCn1c(=O)c2[nH]c(-c3ccc(S(=O)(=O)O)cc3)nc2n(CCC)c1=O
Potency [2]: inactive
Potency [3]: inactive
Potency [4]: inactive
outcome [5]: inactive

CCCn1c(=O)c2c(ncn2C)n(CCC)c1=O
activation [10]: 3.52%
Potency [2]: inactive
Potency [9]: inactive
Potency [4]: inactive

O=C(OCCN1CCOCC1)C1(c2ccccc2)CCCCC1
Potency [2]: inactive
Potency [9]: 2 µM (active)
Potency [4]: inactive
outcome [5]: inactive

N[C@@H](Cc1c[nH]c2ccccc12)C(=O)O
Potency [2]: inactive
Potency [9]: inactive
Potency [3]: inactive
Potency [4]: inactive

NC(N)=[N+]1CCc2ccccc2C1
Potency [2]: inactive
Potency [9]: inactive
Potency [4]: inactive
outcome [5]: inactive

N[C@@H](Cc1ccc(O)c(I)c1)C(=O)O
Potency [2]: inactive
Potency [9]: inactive
Potency [3]: inactive
Potency [4]: inactive

O=c1[nH]c2cc(Cl)ccc2c(O)c1-c1ccc(Oc2ccccc2)cc1
Potency [2]: inactive
Potency [3]: inactive
Potency [4]: inactive

CC(N)=O
Potency [2]: inactive
Potency [3]: inactive
Potency [4]: inactive

CC(C)(CO)Cc1cc(C(C)(C)C)c(O)c(C(C)(C)C)c1
Potency [10]: 12.6 µM (active)
Potency [2]: inactive
Potency [3]: inactive
Potency [4]: inactive
outcome [5]: inactive

COc1ccc(C(=O)NCc2cccnc2)cc1C(=O)NCc1cccnc1
Potency [2]: inactive
Potency [9]: inactive
Potency [3]: inactive
Potency [4]: inactive

O=C(O)Cc1c[nH]c2ccc(O)cc12
Potency [2]: inactive
Potency [3]: inactive
Potency [4]: inactive
outcome [5]: inactive

Nc1ccc(N2C(=O)c3ccccc3C2=O)c(Cl)c1
activation [10]: -21.1%
Potency [2]: inactive
Potency [3]: inactive
Potency [4]: inactive
outcome [5]: inactive
